# Measured values as given in PubChem BioAssay (NCI).
# Compounds without any hit were thinned out: in the full panel of roughly 83,000, 20% have a hit.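 In brief: 96-well plates, 48 h treatment, single concentration, percent growth endpoint.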 Values without a mark were called inactive. Calls of active or inactive are those of the source. Rule for the calls: active = growth percent below 10; inactive = the rest.
# Assays:
# Test in all cases: NCI-60 one-dose screen, 48 h (100 = growth as untreated, 0 = no growth, -100 = all killed)
# Settings in all cases: 10 µM unless noted
# T-47D breast = tested on: T-47D breast
# BT-549 breast = tested on: BT-549 breast
# MDA-MB-435 melanoma = tested on: MDA-MB-435 melanoma
# SW-620 colon = tested on: SW-620 colon
# MCF7 breast = tested on: MCF7 breast
# HCT-116 colon = tested on: HCT-116 colon
# HCC-2998 colon = tested on: HCC-2998 colon
# KM12 colon = tested on: KM12 colon
Compound,growth (T-47D breast),growth (BT-549 breast),growth (MDA-MB-435 melanoma),growth (SW-620 colon),growth (MCF7 breast),growth (HCT-116 colon),growth (HCC-2998 colon),growth (KM12 colon)
CCSCC1CC(O)(c2ccccc2)C(c2ccccc2)C(c2ccc(Cl)cc2)O1 (stereo unspecified),-7.67% (active),1.88% (active),-17.3% (active),1.98% (active),0.0329% (active),1.69% (active),17.9%,-31.2% (active)
COc1cccc(/C=N\NC(=O)c2ccncc2)c1O,28.2%,49.8%,83%,62.5%,26.5%,11.6%,57.2%,62.6%
O=C1C(=O)/C(=C/c2ccccc2)CCCCCC/C1=C/c1ccccc1,47.6%,16.4%,-41.8% (active),-19.1% (active),6.04% (active),-23.7% (active),-22.3% (active),-23.6% (active)
C/C=C(/C(=C/C)c1ccc(O)cc1)c1ccc(O)cc1,53.5%,40.7%,-40.2% (active),25.6%,20.6%,27%,61.7%,20.3%
Cc1nn(-c2ccccc2)cc1/C=C1\SC(N2CCCCC2)=NC1=O,82.4%,88.2%,92%,79.8%,55.8%,46.7%,94.5%,103%
Cc1cc(C)c2c(N)c3cccc(C)c3nc2n1,-3.39% (active),0.0119% (active),2.84% (active),-1.92% (active),6.02% (active),-39.4% (active),-38.7% (active),6.37% (active)
Cc1ncc(C(=O)Nc2ccc(CN3CCN(C)CC3)c(C(F)(F)F)c2)cc1C#Cc1cncc2ncccc12,83.7%,85.4%,36.9%,59.6%,71.9%,42.2%,74.5%,13.6%
COc1ccc(C(=O)/C=C/c2ccc(C)cc2)cc1OC,59.3%,89.8%,97.1%,24.7%,35.5%,30.1%,90.1%,20.1%
NC(=NCCCCCCN=C(N)/N=C(\N)Nc1ccc(Cl)cc1)/N=C(\N)Nc1ccc(Cl)cc1,19.3%,10.6%,18.3%,23.4%,7.79% (active),13.5%,15.3%,-12% (active)
Cc1ccc(C(NC(=O)c2ccccc2)c2ccc3cccnc3c2O)cc1 (stereo unspecified),25.1%,25.5%,30%,31.3%,24.8%,22.8%,30.7%,26.5%
Cc1sc2nc(NCCc3cccs3)[nH]c(=O)c2c1C,74.6%,74.7%,84.2%,96.4%,87.3%,71%,101%,92.6%
COC(=O)N/N=C/c1coc2ccc(Cl)cc2c1=O,83%,82.5%,103%,101%,88.9%,95.5%,101%,94%
CN1C(=O)C(C2=NN(C=O)C(c3ccc(F)cc3)C2)C(=O)N(C)C1=O (stereo unspecified),92.9%,102%,102%,98.8%,93.4%,98.7%,97.5%,99.9%
Nc1ccc2c(c1Br)Cc1ccccc1-2,87.8%,89%,110%,98.1%,51%,98.2%,99.1%,103%
C(#Cc1ccccc1C#Cc1ccccn1)c1ccc(OCCCCCCOc2ccc(C#Cc3ccccc3C#Cc3ccccn3)cc2)cc1,36.5%,39.6%,25.6%,62.6%,21.1%,38.4%,58.8%,37.1%
CSc1nc(Nc2ccc(S(=O)(=O)Nc3ccon3)cc2)c(C#N)c(-c2ccc(Cl)cc2)n1,97%,90.5%,97.9%,70.5%,94.3%,65.8%,94.4%,104%

Compound,growth (T-47D breast),growth (BT-549 breast),growth (MDA-MB-435 melanoma),growth (SW-620 colon),growth (MCF7 breast),growth (HCT-116 colon),growth (HCC-2998 colon),growth (KM12 colon)
O=C(N/N=C/c1ccc(Cl)cc1Cl)c1ccccc1Nc1cccc(C(F)(F)F)c1,83.4%,-57.4% (active),70.7%,84.4%,280%,60.7%,88.2%,79%
C=CCNC(=O)/C(=C/c1cccc([N+](=O)[O-])c1)NC(=O)c1ccccc1,98.2%,88.1%,101%,103%,101%,98.2%,78.2%,109%
C[N+]1(C)C2CC[C@@H]1CC(OC(=O)C(O)c1ccccc1)C2 (stereo partly specified),109%,99.6%,99.1%,109%,106%,102%,96.6%,109%
COC(=O)[C@H](Cc1cn(C)cn1)NC(=O)[C@@H](NC(=O)Nc1cc(C(F)(F)F)cc(C(F)(F)F)c1)C(C)C,-71.8% [100 µM] (active),-98% [100 µM] (active),-87.3% [100 µM] (active),-47.5% [100 µM] (active),-64.1% [100 µM] (active),-91.6% [100 µM] (active),-86.7% [100 µM] (active),-88.7% [100 µM] (active)
COC(=O)c1c(NC(=O)CSc2nnnn2-c2ccc(OC)cc2)sc(C)c1C,92.5%,99.6%,109%,96.2%,85.8%,92.1%,87.6%,98.7%
CNc1nc(NC2CCCC2)nc(Sc2ccc(OC)cc2)n1,27.3% [100 µM],7.66% [100 µM] (active),0.45% [100 µM] (active),21% [100 µM],30.9% [100 µM],0.657% [100 µM] (active),38% [100 µM],1.94% [100 µM] (active)
COc1cc(/C=C/C(=O)c2c(C)n([O-])c3ccc(Cl)cc3[n+]2=O)cc(OC)c1OC,58.6%,53.8%,84.1%,82.2%,42.2%,62.6%,106%,96.2%
O[N+]1=CC=CCC1=S.On1ccccc1=S.[Zn],-84.9% (active),-84% (active),-82.8% (active),-77.2% (active),-75.6% (active),-88.1% (active),-76.3% (active),-88.3% (active)
Cc1sc2nc(NCc3ccccc3)[nH]c(=O)c2c1C,31.6%,53.9%,-31% (active),26%,31%,24.5%,87.7%,36.2%
CCCCc1n(Cc2ccc3ccccc3c2)cc[n+]1Cc1ccc2ccccc2c1,-1.14% (active),-76.4% (active),-77.5% (active),1.48% (active),-42.3% (active),-97.2% (active),-5.21% (active),-82.5% (active)
COc1cnc2c(c1)C(=O)c1c-2n(CCCn2ccnc2)c(=O)c2cc(F)ccc12,-9.74% (active),-11.2% (active),-60.3% (active),-45.2% (active),0.795% (active),-49.9% (active),4.65% (active),0.0466% (active)
CCOc1cc(/C=C/C(=O)CC(=O)/C=C/c2ccc(OC(=O)CNCCN(CC)CC)c(OCC)c2)ccc1OC(=O)CNCCN(CC)CC,36.9%,-77.2% (active),-21.6% (active),-58.1% (active),7.36% (active),-84.7% (active),-71.2% (active),-60.2% (active)
O=c1c2c(=NCCCN3CCCC3)cc3c(=O)n(CCCN4CCCC4)c(=O)c4c(NCCCN5CCCC5)cc(c(O)n1CCCN1CCCC1)c2c4-3,-6.25% (active),-29.9% (active),-62.4% (active),-3.24% (active),0.241% (active),2.72% (active),-43.1% (active),0.818% (active)
CS(=O)(=O)N1CCN(Cc2cc3nc(-c4cccc5[nH]ncc45)nc(N4CCOCC4)c3s2)CC1 (tested in a mixture with another compound),-7.59% (active),33.6%,15.9%,40.8%,6.96% (active),23.8%,-9.43% (active),24.8%
Cc1ccc(-c2c3c(N)c4c(nc3nc3c2c(C)nn3-c2ccccc2)CCC4)cc1,103%,90.4%,103%,6.36% (active),14.9%,-72.5% (active),100%,79.8%
O=C(c1ccc(N2CCOCC2)cc1[N+](=O)[O-])N1CCOCC1,102%,104%,-32.2% (active),93.1%,127%,107%,108%,121%
